5 compounds from PubChem BioAssay (NCATS) can be followed below.

Assay [1] addresses Tumor necrosis factor (Homo sapiens) (UniProt P01375). Put plainly: qHTS assay to identify small molecules that stimulate Tumor Necrosis Factor-alpha (TNF-alpha) secretion (AID 651757; active = well fitted curve in the direction sought with a large enough effect in the signal ratio; the % refers to the signal ratio; also: 0% is about no effect). The gist of the method: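 Using 3000 THP-1 cells per well, compounds and controls were applied for 17 hrs at 37 C. Detection followed with two labeled anti-TNF-alpha antibodies (cryptate donor, XL665 acceptor) for 3 hr at room temperature, measured by TR-FRET.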
On the technique in general: In qHTS, concentration-response curves come from the screen itself.

Assay [2] can be described thus: qHTS assay to identify small molecules that stimulate interleukin-8 (IL-8) secretion (AID 651758; active = well fitted activation curve with a large enough effect in the signal ratio; the % refers to the signal ratio; also: 0% is about no effect). In outline:
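Compounds are added to THP-1 cells (2000 per well) and left 16 hrs at 37 C. A labeled anti-IL-8 antibody pair is then added, and IL-8 secretion is measured by time-resolved FRET after 1-3 hrs at room temperature.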

Assay [3] can be described thus: qHTS assay for environmental chemicals that activate the Aryl hydrocarbon Receptor (AhR) signaling pathway (AID 651777). Also: nearly all actives have a fitted effect of over 15% in size. Also: potency is read from the fitted curve at half-maximal effect. As to activation: % of control where 0% means no effect. To be noted: 1A2-DRE human hepatoma cells, luciferase, 24 h; activation: stronger effect = higher value. The gist of the method:
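Luminescence (One-Glo, 30 min, room temperature) reports AhR-driven luciferase in stably transfected human hepatoma cells bearing DRE and CYP1A2 promoter. Cells (1,200/well) were treated with compound for 24 hr at 37 C in qHTS format.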

Assay [4] concerns the target Peroxisome proliferator-activated receptor alpha (Homo sapiens) (UniProt Q07869). As to the kind of experiment: qHTS assay for small molecule agonists of the peroxisome proliferator-activated receptor alpha (PPARalpha) signaling pathway (AID 651778). Also: % of control where 0% means no effect. The conditions noted are these: PathHunter PPARalpha complementation, chemiluminescence, 6 h; stronger effect = higher value. The gist of the method:
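Enzyme-fragment complementation assay in which ligand-bound PPARalpha translocates and forms an active enzyme that generates chemiluminescence. Cells were plated overnight, exposed to compound for 6 hr at 37 C, and then given detection reagent for 60 min at room temperature.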

Assay [5] deals with Nuclear receptor ROR-gamma (Homo sapiens) (UniProt P51449). Put plainly: qHTS assay for small molecule antagonists of the retinoid-related orphan receptor gamma (ROR-gamma) signaling pathway (AID 651802).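 Also: luciferase reporter luminescence driven by ROR response element; series mostly up to about 92 µM; % is scaled to controls: 0 for no effect and ±100 for the full control effect; nearly all actives have a fitted effect of over 60% in size.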 In outline: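 Doxycycline-induced reporter activity in engineered CHO cells (TET-inducible ROR, RORE-LUC) was measured by luminescence after 16hr compound exposure at 37C.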

Assay [6] in a line: qHTS assay for small molecule agonists of the antioxidant response element (ARE) signaling pathway measured by Nrf2-dependant transcriptional activity (AID 720636; active = well fitted curve in the direction sought with a large enough effect in the repeat runs; an effect the other way counts as inactive or inconclusive; also: % of control where 0% means no effect). In outline: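 Nrf2-dependent transcription read as ONE-Glo luciferase signal from ARE-luc HepG2 reporter cells after 16 hr compound treatment at 37 C, 5% CO2, in assay medium with 1% dialyzed FBS.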
Assay [7] can be described thus: qHTS assay for small molecule agonists of the antioxidant response element (ARE) signaling pathway measured by Nrf2-dependant transcriptional activity - cell viability counter screen (AID 720653; active = well fitted curve in the direction sought with a large enough effect in the repeat runs; an effect the other way counts as inactive or inconclusive; also: % is scaled to controls: 0 for no effect and ±100 for the full control effect). To be noted: ARE-bla HepG2 viability, CellTiter-Glo ATP luminescence, 16 h; stronger effect = lower value. The gist of the method:
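ARE-bla HepG2 cells treated with compounds for 16 h at 37C; this counter screen measures viability as intracellular ATP by CellTiter-Glo luminescence after 30 min at room temperature.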

A short description of assay [8]: qHTS assay for cell viability of HEK293 cells (AID 743288). Also: % is scaled to controls: 0 for no effect and ±100 for the full control effect; nearly all actives have a fitted effect of over 50% in size. The conditions noted are these: ATP luminescence (CellTiter-Glo), 18 h, stronger effect = lower value. The gist of the method:
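Readout is luciferase-coupled ATP content (CellTiter-Glo luminescence, 30 min room temperature) as a measure of metabolically competent cells. Parental HEK293 cells were plated 5 h or more before compound addition, then treated 18 h at 37 C.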

The nature of assay [9]: qHTS assay for cell viability of the p53RE-bla HCT-116 cell line (AID 743292). Also: % is scaled to controls: 0 for no effect and ±100 for the full control effect; nearly all actives have a fitted effect of over 55% in size. In outline:
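ATP-based luminescent viability (CellTiter-Glo, 30 min RT) after 16 h compound treatment at 37 C of p53RE-bla HCT-116 cells, seeded at 4,000 cells/well and rested 5 h before dosing.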

Assay [10] deals with Nuclear receptor subfamily 1 group I member 2 (Rattus norvegicus) (UniProt Q9R1A7). As to the kind of experiment: qHTS assay for small molecule activators of the rat pregnane X receptor (rPXR) signaling pathway (AID 651751; call rule not given here; also: 0% is about no effect). To be noted: rPXR reporter cells, luciferase (One-Glo), 24 h.
The nature of assay [11]: qHTS assay for small molecule activators of the human pregnane X receptor (PXR) signaling pathway (AID 720659; call rule not given here; also: 0% is about no effect).
Assay [12] is described as follows: qHTS assay for small molecule antagonists of the retinoid-related orphan receptor gamma (ROR-gamma) signaling pathway - cell viability counter screen (AID 720652; active = well fitted curve in the direction sought with a large enough effect in the repeat runs; an effect the other way counts as inactive or inconclusive;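 also: series mostly up to about 92 µM; compound exposure lasted 16 hr before ATP read; % is scaled to controls: 0 for no effect and ±100 for the full control effect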). The gist of the method:
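ATP-based viability readout in the ROR-gamma reporter CHO cells after 16 hr compound exposure under doxycycline induction.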

Assay [13] can be described thus: qHTS assay for small molecule disruptors of the mitochondrial membrane potential - 1 hr assay (AID 651754; calls by dose curve; also: % is scaled to controls: 0 for no effect and ±100 for the full control effect; nearly all actives have a fitted effect of over 35% in size). In outline:
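In this qHTS format, a 1 hr compound treatment of HepG2 cells precedes Mito-MPS staining, and membrane potential is judged from aggregate (red) against monomer (green) fluorescence intensity.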

A short description of assay [14]: qHTS assay for small molecule disruptors of the mitochondrial membrane potential - 5 hr assay (AID 651755; calls by dose curve; also: % is scaled to controls: 0 for no effect and ±100 for the full control effect; nearly all actives have a fitted effect of over 40% in size). In outline: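 Read-out: ratiometric Mito-MPS fluorescence, green monomer (ex 490/em 535) vs red mitochondrial aggregate (ex 540/em 590). HepG2 cells treated 5 hr at 37C before 30 min dye loading.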

A number with no mark means an inactive call. Results filed as inconclusive are left out. Calls of active or inactive are those of the source. Unless noted, calls follow the shape of the dose curve; as a rule, active = well fitted curve in the direction sought with a large enough effect; inconclusive = small, poorly fitted or top-dose-only effect, or another doubt; inactive = no such curve, though single readings can be large; an effect the other way counts as inactive or inconclusive.

Chain of Peroxisome proliferator-activated receptor alpha (Homo sapiens) (Q07869 whole entry, looked up, the tested form may be a part): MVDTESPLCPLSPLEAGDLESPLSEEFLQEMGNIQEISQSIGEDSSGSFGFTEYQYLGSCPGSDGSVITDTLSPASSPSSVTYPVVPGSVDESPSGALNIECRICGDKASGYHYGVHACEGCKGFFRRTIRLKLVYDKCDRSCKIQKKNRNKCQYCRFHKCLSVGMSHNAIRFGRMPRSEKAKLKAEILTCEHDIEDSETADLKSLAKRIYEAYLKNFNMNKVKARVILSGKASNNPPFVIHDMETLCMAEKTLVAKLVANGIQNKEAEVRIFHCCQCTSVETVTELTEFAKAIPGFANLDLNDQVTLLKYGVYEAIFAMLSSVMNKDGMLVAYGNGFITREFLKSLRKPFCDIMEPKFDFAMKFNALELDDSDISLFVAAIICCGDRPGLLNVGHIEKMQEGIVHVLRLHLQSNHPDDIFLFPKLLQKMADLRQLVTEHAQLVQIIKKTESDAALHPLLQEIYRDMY
Chain of Nuclear receptor subfamily 1 group I member 2 (Rattus norvegicus) (Q9R1A7 whole entry, looked up): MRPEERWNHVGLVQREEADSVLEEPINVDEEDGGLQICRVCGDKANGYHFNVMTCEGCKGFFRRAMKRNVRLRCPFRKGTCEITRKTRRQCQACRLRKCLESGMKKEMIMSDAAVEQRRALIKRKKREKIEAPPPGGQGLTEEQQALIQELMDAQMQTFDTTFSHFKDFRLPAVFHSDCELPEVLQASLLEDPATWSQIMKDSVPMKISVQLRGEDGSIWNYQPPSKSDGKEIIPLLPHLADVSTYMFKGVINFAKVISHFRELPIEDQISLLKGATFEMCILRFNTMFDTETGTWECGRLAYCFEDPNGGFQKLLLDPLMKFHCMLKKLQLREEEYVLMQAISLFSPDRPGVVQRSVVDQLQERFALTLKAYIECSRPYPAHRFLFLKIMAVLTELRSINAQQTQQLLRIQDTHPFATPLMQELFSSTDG
Chain of Nuclear receptor ROR-gamma (Homo sapiens) (P51449 whole entry, looked up): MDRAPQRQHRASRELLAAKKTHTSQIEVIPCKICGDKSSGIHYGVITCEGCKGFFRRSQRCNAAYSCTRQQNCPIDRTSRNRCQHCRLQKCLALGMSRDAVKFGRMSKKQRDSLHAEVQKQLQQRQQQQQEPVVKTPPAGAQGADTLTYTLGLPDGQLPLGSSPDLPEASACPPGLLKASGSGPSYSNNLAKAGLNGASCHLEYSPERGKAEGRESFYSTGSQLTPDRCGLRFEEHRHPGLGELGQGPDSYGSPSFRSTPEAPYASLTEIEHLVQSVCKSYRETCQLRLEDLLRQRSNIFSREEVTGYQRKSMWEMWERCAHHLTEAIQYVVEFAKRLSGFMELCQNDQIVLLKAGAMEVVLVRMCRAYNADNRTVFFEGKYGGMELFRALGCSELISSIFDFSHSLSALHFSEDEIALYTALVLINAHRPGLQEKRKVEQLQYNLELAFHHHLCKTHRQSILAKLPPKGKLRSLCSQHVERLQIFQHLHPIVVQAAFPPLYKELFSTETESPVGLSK
Chain of Tumor necrosis factor (Homo sapiens) (P01375 whole entry, looked up): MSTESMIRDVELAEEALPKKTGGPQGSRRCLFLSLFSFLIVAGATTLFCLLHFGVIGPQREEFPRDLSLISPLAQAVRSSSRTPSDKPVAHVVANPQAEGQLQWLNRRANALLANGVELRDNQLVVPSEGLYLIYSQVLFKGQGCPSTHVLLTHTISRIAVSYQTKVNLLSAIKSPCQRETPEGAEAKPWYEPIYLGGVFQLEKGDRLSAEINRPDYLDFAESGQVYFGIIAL

Turning to `CC=O`, the Potency entry in assay [1], in [2], in assay [5] and in assay [9] was “inactive” throughout. Further, the activation in [3] was 1.11%. Further, the max response is -2.4% in [4], 5.19% in [7], -3.08% in assay [8] and -4.58% in assay [10]. Also, the result in [6] and in assay [11] was inactive.
As for `C/C(C=O)=C/c1ccccc1`, in assay [3], the activation is -1.35%. In addition, the max response in assay [4] is -3.84%; in [7] it was -7.12%; in assay [8] it was 5.25%; in [10] it was 2.25%. Moreover, the Potency entry in assay [5], in [12] and in [9] was “inactive” throughout. Besides, the compound was classed as inactive in [6] and in [11].
As to `COc1ccc(N=[N+]([O-])c2ccc(OC)cc2)cc1`, the Potency result in assay [13], in [14] and in assay [9] was “inactive” each time. The Potency in assay [3] is 1120 nM (active). In addition, the max response is -3.57% in assay [4], -28.6% in assay [7] and -5.78% in assay [8].
Turning to `OCCO`, the Potency entry in [13], in assay [14], in assay [1], in assay [12] and in [9] was “inactive” in each case. In addition, the activation in [3] was 0.215%. The max response in [4] was -4.04%; in assay [7], -3.22%; in [8] it was -10.8%. The compound was classed as inactive in [6].
For the compound `Oc1cccc(Nc2ccccc2)c1`, the activation in assay [3] is 4.89%. In addition, the max response is -0.0901% in assay [4], -2.76% in [7], 2.73% in assay [8] and 5.07% in assay [10]. Moreover, the Potency result in assay [5], in [12] and in [9] was “inactive” throughout. Besides, the compound was called inactive in assay [6] and in assay [11].
